Results as given in PubChem BioAssay (NCI).
Compounds without any hit were thinned out: in the full panel of roughly 79,000, 15% have a hit. No stated cut-off is given here; in the data, active means growth inhibition above about 70%; inactive means the rest.

Key:
[1] = NCI Yeast Anticancer Drug Screen. Data for the rad50 strain (AID 155);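 further: 0% = growth of vehicle-only cultures of the same strain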; conditions: S. cerevisiae rad50 strain growth inhibition; at 50.0 µM; stronger effect = higher value
Outline: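 Vehicle-treated cultures provide the reference for the growth inhibition reported for compound-exposed, repair-deficient yeast.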

[2] = NCI Yeast Anticancer Drug Screen. Data for the mec2-1 strain (AID 157); conditions: S. cerevisiae mec2-1 strain, at 50.0 µM, stronger effect = higher value
Outline: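 mec2-1 yeast strain, carrying an alteration in DNA damage repair or cell cycle control, was exposed to compounds; growth inhibition was measured relative to vehicle-treated controls.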

[3] = NCI Yeast Anticancer Drug Screen. Data for the sgs1 mgt1 strain (AID 161);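 further: 0% = growth of cultures given vehicle only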; conditions: S. cerevisiae sgs1 mgt1 strain, at 50.0 µM, stronger effect = higher value
Outline: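 This yeast growth screen uses a strain with defined DNA-repair lesions; compound-treated growth is compared with vehicle-treated growth.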

[4] = NCI Yeast Anticancer Drug Screen. Data for the cln2 rad14 strain (AID 165);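 further: 0% = growth equal to vehicle treated cultures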; conditions: S. cerevisiae cln2 rad14 strain, at 50.0 µM, stronger effect = higher value
Outline: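 Yeast carrying cln2 and rad14 alterations (cell cycle control and DNA damage repair) were exposed to compounds. Growth inhibition was measured against vehicle-treated controls.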

[5] = NCI Yeast Anticancer Drug Screen. Data for the bub3 strain (AID 167); conditions: S. cerevisiae bub3 mutant strain, at 50.0 µM, stronger effect = higher value
Outline: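 Mutant yeast screening strain plus compound; vehicle-treated cultures serve as the 0% inhibition reference.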

[6] = NCI Yeast Anticancer Drug Screen. Data for the mlh1 rad18 strain (AID 175); conditions: S. cerevisiae mlh1 rad18 strain growth inhibition; at 50.0 µM; stronger effect = higher value
Outline: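 Growth inhibition of the yeast strain was measured after compound exposure and expressed relative to vehicle-treated controls. The strain carries defined defects in DNA damage repair.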

Measured: growth inhibition

COc1cc(-c2ccc(NC(=O)N3CC3)c(OC)c2)ccc1NC(=O)N1CC1
inactive: [1] 8.8% | [2] -2.5% | [3] 8.3% | [4] 19.4% | [5] -0.4% | [6] 10.7%

Clc1nc(-c2ccccc2)nc2ccccc12
inactive: [1] -10.1% | [2] -17.6% | [3] -18.2% | [4] -29.6% | [5] -19.8% | [6] -7.25%

CCC[CH2][Ge]([CH2]CCC)([CH2]CCC)[O]C(=O)CCl
inactive: [1] -14.2% | [2] 31.7% | [3] -4.75% | [4] -52.9% | [5] -13.2% | [6] 31.9%

Cc1onc(-c2c(Cl)cccc2Cl)c1C(=O)Nc1ccc(Cl)c(Cl)c1Cl
inactive: [1] -12.4% | [2] -14.7% | [3] -3.2% | [4] 12.1% | [5] 2.25% | [6] -8.25%

CC(=O)[O][Ga]([Br])[O]C(C)=O
inactive: [1] 6.3% | [2] 11.8% | [3] 12.3% | [4] 14.4% | [5] 15.7% | [6] 0.5%

COC(=O)/C=C\n1c(C)cc(=O)[nH]c1=O
inactive: [1] 2.9% | [2] 0.35% | [3] -5.5% | [4] -4.75% | [5] -2.8% | [6] -45.5%

Cc1cc(Cl)ccc1C(=O)O
inactive: [1] -0.9% | [2] 9.7% | [3] 13.3% | [4] 1.35% | [5] -12.8% | [6] 20.2%

CCN(CC)CCC(=O)Nc1cc(OC)cc2cccnc12
inactive: [1] 10.7% | [2] 10.5% | [3] 6.25% | [4] -21.1% | [5] -19.4% | [6] -8.1%

NC(CC(=O)N/C=N/C(=O)O)C(=O)O (configuration not stated)
inactive: [1] -5.85% | [2] 5.45% | [3] -17.2% | [4] 4.4% | [5] 6.45% | [6] -7.75%

Cn1cnc([N+](=O)[O-])c1Sc1nnc(C(F)(F)F)n1C
inactive: [1] -7.6% | [2] -6.95% | [3] -9.65% | [4] 7.5% | [5] 3.6% | [6] -6.95%

O=C(/C=C/c1ccc(OCc2ccccc2)c(OCc2ccccc2)c1)OCc1ccccc1
inactive: [1] -12% | [2] -9.65% | [3] -5.15% | [4] -33.9% | [5] -3.45% | [6] -34.8%

CCC/C(=N/NC(N)=O)C1=CCCCC1
inactive: [1] 0.45% | [2] -5.45% | [3] -2.6% | [4] -28.4% | [5] -18.9% | [6] 3.4%

O=[N+]([O-])c1ccc(/C(CBr)=N/N2CCCCC2)cc1
inactive: [1] -19.6% | [2] -24.9% | [3] -4.6% | [4] 3.55% | [5] -9.65% | [6] -13.6%

COC(CNCCO)c1ccccc1 (configuration not stated)
inactive: [1] 3.1% | [2] -17.6% | [3] -0.45% | [4] -89.2% | [5] -6.15% | [6] -5.45%

CCOc1ccc2cc3c(nc2n1)[nH]c1ccccc13
inactive: [1] -27.4% | [2] 4.15% | [3] -0.3% | [4] -16.1% | [5] 8.25% | [6] 11.1%

Nc1nc2c(c(=O)[nH]1)NC(CCNc1ccc(C(=O)NC(CCC(=O)O)C(=O)O)cc1)CN2 (configuration not stated)
inactive: [1] 14% | [2] 14.9% | [3] 25.6% | [4] 19.6% | [5] 7.65% | [6] 16.1%

Cc1cc2ccccc2c(Br)c1C
inactive: [1] 5% | [2] 4.95% | [3] 26% | [4] -36.8% | [5] -4.35% | [6] 4.7%

Nc1cc2[nH]c(=O)c3cc([N+](=O)[O-])ccc3c2cc1Cl
inactive: [1] 63.1% | [2] 1.3% | [3] 12.3% | [4] 4.8% | [5] -11.6% | [6] 32.2%

S=C1SCN(C(c2ccccc2)c2ccccc2)CN1C(c1ccccc1)c1ccccc1
inactive: [1] 12.2% | [2] 22.2% | [3] 9.4% | [4] -20.1% | [5] -4.75% | [6] 28.2%

Nc1ccn(CCOC(=O)c2ccccc2)c(=O)n1
inactive: [1] -2% | [2] -28% | [3] -14.7% | [4] -6.05% | [5] 31.2% | [6] 15.5%

c1ccc(B2Nc3ccccc3O2)cc1
inactive: [1] 18.1% | [2] 7.05% | [3] 5.3% | [4] 18.4% | [5] 43% | [6] 39.5%

Cc1cc(=O)[nH]c2nc(N)ccc12
inactive: [1] -9.5% | [2] -8.25% | [3] 11.7% | [4] -24.9% | [5] 7.8% | [6] -18.9%

CCCCC(CC)CN(CC)CC (configuration not stated)
inactive: [1] -11.1% | [2] -4.25% | [3] -26.5% | [4] -10.4% | [5] 2.8% | [6] 4.85%

CCOC(=O)C(Br)(C(=O)OCC)C(C)C
inactive: [1] 3.75% | [2] -0.8% | [3] -16.8% | [4] -16% | [5] 10.8% | [6] 9.1%

O=c1c2ccccc2nc(-c2ccccc2)n1NC(=S)Nc1ccccc1
inactive: [1] -27.9% | [2] -42.6% | [3] -39.8% | [4] -13.8% | [5] -19.9% | [6] -19%

C=CC(C)Cc1ccccc1 (configuration not stated)
inactive: [1] 2% | [2] 1.05% | [3] 7.85% | [4] 24.1% | [5] 31.5% | [6] 25.2%

Nc1nc(F)nc2c1ncn2C1OC(CO)C(O)C1O (configuration not stated)
inactive: [1] -10.3% | [2] 2.25% | [3] 8.25% | [4] 0.1% | [5] 2.15% | [6] -12.2%

Nc1cc(Cl)nc(N)n1
inactive: [1] -12.2% | [2] -16.4% | [3] 9.9% | [4] 0.1% | [5] -5.4% | [6] 17.6%

C=CCNC=O
inactive: [1] 2.55% | [2] 3.6% | [3] -6.4% | [4] -5.05% | [5] 14.4% | [6] -18.1%

O=S(=O)(/N=C1C=C/C(=N\S(=O)(=O)c2ccccc2)C2C/1C2(c1ccccc1)c1ccccc1)c1ccccc1 (configuration not stated)
inactive: [1] 39.7% | [2] 17.6% | [3] 29.8% | [4] -30.6% | [5] 1.75% | [6] 13.7%

COC(=O)CCc1cccnc1/C=N/O
inactive: [1] -26.9% | [2] -31.8% | [3] -11.8% | [4] 4.7% | [5] -11.7% | [6] -17.4%

CC(=O)OC1C(COC(=O)c2ccccc2)OC(Nc2ncc(-c3ccc(Br)cc3)s2)C(OC(=O)c2ccccc2)C1OC(=O)c1ccccc1 (configuration not stated)
inactive: [1] 1.05% | [2] 15.4% | [3] -5.9% | [4] 31.9% | [5] -3.55% | [6] -39.9%

CC(C)CCN(C=O)c1ccccc1
inactive: [1] 1.7% | [2] 0.7% | [3] 8.05% | [4] 5.5% | [5] -9.5% | [6] 2.15%

Cc1nc2c(c(-c3ccccc3)n1)Cc1ccccc1O2
inactive: [1] -4.05% | [2] -12.4% | [3] 7.55% | [4] -10.5% | [5] 25.8% | [6] 0%

COc1ccc(/C=C2\NC(=S)N(/C=C3\C(=O)Oc4ccccc4C3=O)C2=O)cc1OC
inactive: [1] -5.85% | [2] -17.6% | [3] 13.1% | [4] -7.85% | [5] -13.8% | [6] 6.4%

COS(=O)(=O)C=C(c1ccccc1)c1ccccc1
inactive: [1] 12.8% | [2] -27.1% | [3] 15.7% | [4] -24.5% | [5] 6.4% | [6] -1.95%

COc1cccc2cc(-n3nnc4ccccc43)c(=O)oc12
inactive: [1] -8.6% | [2] 18.1% | [3] 4.6% | [4] 7.6% | [5] 25.8% | [6] 9.85%

CC1(C)N=C(Oc2ccccc2)n2nccc2N1
inactive: [1] -12.6% | [2] -15.6% | [3] -14.6% | [4] 2.55% | [5] -18.3% | [6] -29.6%

CC1=NNC(c2ccco2)C1 (configuration not stated)
inactive: [1] 10.2% | [2] 5.6% | [3] 12.8% | [4] 18.1% | [5] 11.9% | [6] 5.7%

C/C(=N\N=C(/C)c1cccc2ccccc12)c1cccc2ccccc12
inactive: [1] -8.9% | [2] -0.65% | [3] 4.7% | [4] -15.9% | [5] -17.7% | [6] -36.2%

Nc1ccn([C@H]2CO[C@@H](CO)O2)c(=O)n1
inactive: [1] -53% | [2] -46.4% | [3] -18.7% | [4] 0.75% | [5] -14.7% | [6] -22.2%

COc1cc([C@@H]2OC(=O)C3C2C(=O)O[C@H]3c2ccc(O)c(OC)c2)ccc1O (some centres not stated)
inactive: [1] 7.55% | [2] 14.2% | [3] 9.25% | [4] 17.4% | [5] 0.55% | [6] 24.2%
